# Experimental data: publication PMC11062922 (Nature Chemical Biology, 2023)
# Where two headings read alike, the source gives them in different places.
# How the values were obtained:
# Design in all cases: species or system human, MV4-11 + K-562 + COLO205 + SK-N-BE2 + OVCAR-8
# [1] = system: AGK; details: read-out: apparent Kd; compound concentrations: 100 nM and 1000 nM (sheet 'Samples'), CATDS: 6.7196554082181503E-2; n = 1
# [2] = system: AKT1; details: read-out: apparent Kd; compound concentrations: 100 nM and 1000 nM (sheet 'Samples'), CATDS: 5.9892362604304798E-2; n = 1
# [3] = system: AKT2; details: read-out: apparent Kd; compound concentrations: 100 nM and 1000 nM (sheet 'Samples'), CATDS: 8.2030939692010002E-2; n = 1
# [4] = system: CDK17; details: read-out: apparent Kd; compound concentrations: 100 nM and 1000 nM (sheet 'Samples'), CATDS: 6.2311196568293398E-2; n = 1
# [5] = system: CLK4; details: read-out: apparent Kd; compound concentrations: 100 nM and 1000 nM (sheet 'Samples'), CATDS: 7.8018331182730397E-2; n = 1
# [6] = system: MAP2K1; details: read-out: apparent Kd, compound concentrations: 100 nM and 1000 nM (sheet 'Samples'), n = 1
# [7] = system: MAP2K2; details: read-out: apparent Kd, compound concentrations: 100 nM and 1000 nM (sheet 'Samples'), n = 1
# [8] = system: MAPKAPK2; details: read-out: apparent Kd; compound concentrations: 100 nM and 1000 nM (sheet 'Samples'), CATDS: 7.7313280603985193E-2; n = 1
# [9] = system: NNT; details: read-out: apparent Kd, compound concentrations: 100 nM and 1000 nM (sheet 'Samples'), n = 1
# [10] = system: NQO1; details: read-out: apparent Kd; compound concentrations: 100 nM and 1000 nM (sheet 'Samples'), CATDS: 0.112965714749218; n = 1
# [11] = system: PIP4K2C; details: read-out: apparent Kd; compound concentrations: 100 nM and 1000 nM (sheet 'Samples'), CATDS: 6.1582136800339998E-2; n = 1
# [12] = system: PRKAG2; details: read-out: apparent Kd; compound concentrations: 100 nM and 1000 nM (sheet 'Samples'), CATDS: 7.1492957845938399E-2; n = 1
# [13] = system: TNIK; details: read-out: apparent Kd; compound concentrations: 100 nM and 1000 nM (sheet 'Samples'), CATDS: 6.4996238797789693E-2; n = 1
# [14] = system: VDAC3; details: read-out: apparent Kd; compound concentrations: 100 nM and 1000 nM (sheet 'Samples'), CATDS: 6.7332646365255294E-2; n = 1
# [15] = system: ADRBK1; details: read-out: apparent Kd, compound concentrations: 100 nM and 1000 nM (sheet 'Samples'), n = 1
# [16] = system: RIOK2; details: read-out: apparent Kd; compound concentrations: 100 nM and 1000 nM (sheet 'Samples'), CATDS: 0.50694616971053197; n = 1
# [17] = system: FLT3; details: read-out: apparent Kd; compound concentrations: 100 nM and 1000 nM (sheet 'Samples'), CATDS: 0.87351473919373701; n = 1
# [18] = system: PDGFRB; details: read-out: apparent Kd; compound concentrations: 100 nM and 1000 nM (sheet 'Samples'), CATDS: 0.21575328371949701; n = 1
# [19] = system: ERBB3; details: read-out: apparent Kd; compound concentrations: 100 nM and 1000 nM (sheet 'Samples'), CATDS: 0.13947545743424; n = 1
# [20] = system: NQO2; details: read-out: apparent Kd; compound concentrations: 100 nM and 1000 nM (sheet 'Samples'), CATDS: 0.16308472458482501; n = 1
smiles,measurement,setting,value
Cc1nnc(-c2ccc(C)c(-c3ccc(C(=O)NCc4ccc(Cl)cc4)cc3)c2)o1 [GW708893X],potency estimated from few doses,[1],1820 nM
same,potency estimated from few doses,[2],2380 nM
same,potency estimated from few doses,[3],1220 nM
same,potency estimated from few doses,[4],2160 nM
same,potency estimated from few doses,[5],1340 nM
same,potency estimated from few doses,[6]; CATDS: 7.0817886716783296E-2,1630 nM
same,potency estimated from few doses,[7]; CATDS: 8.1065909718248605E-2,1250 nM
same,potency estimated from few doses,[8],1370 nM
same,potency estimated from few doses,[9]; CATDS: 6.8216764859784895E-2,1760 nM
same,potency estimated from few doses,[10],726 nM
same,potency estimated from few doses,[11],2220 nM
same,potency estimated from few doses,[12],1590 nM
same,potency estimated from few doses,[13],1960 nM
same,potency estimated from few doses,[14],1810 nM
CCS(=O)(=O)c1ccc(OC)c(Nc2ncc(-c3ccccc3Cl)o2)c1 [GW622055X],potency estimated from few doses,[15]; CATDS: 0.49324160998550998,1780 nM
same,potency estimated from few doses,[16],1680 nM
Cc1cccc(Nc2ncc(-c3ccccc3)o2)c1 [GW632046X],potency estimated from few doses,[15]; CATDS: 0.18601551584516901,1420 nM
same,potency estimated from few doses,[17],26.1 nM
same,potency estimated from few doses,[9]; CATDS: 0.20642475044215899,1000 nM
same,potency estimated from few doses,[18],873 nM
Cn1c(=O)c(F)c(Nc2ccc(I)cc2F)c2c(=O)n(OC[C@H](O)CO)cnc21 [TPKI-16],potency estimated from few doses,[15]; CATDS: 0.13244009116627101,1780 nM
same,potency estimated from few doses,[19],1370 nM
same,potency estimated from few doses,[6]; CATDS: 0.50931897145829497,12.2 nM
same,potency estimated from few doses,[7]; CATDS: 0.45776902126379299,15 nM
same,potency estimated from few doses,[20],677 nM
